From PubChem
IL-1B inflam inh – blocks inflammasome-driven IL-1 beta release. THP-1 LPS/ATP IL-1B secretion, AlphaLISA, 16 h; hits give low values. activity change, % at 57.5 µM. 360,000 tested, 4.7% active; in the data active means activity change below about -50%; inconclusive means mostly about -30% to -49%
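THP-1 cells pretreated 1 hr with compounds (up to 57.5 uM final), then stimulated with LPS (250 ng/mL final) plus ATP (1.25 mM final); secreted IL-1B measured by AlphaLISA after 16 hr, decreased signal indicating inhibition.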
ELG1 repair inh – ELG1-dependent DNA repair inhibition | 330,000 tested, 2.3% active | Potency, µM (titrated, usually from 46.1 µM), inactives show at the highest dose activity change, negative = inhibition, most hits filed as inhibitors | AID 504467 | HEK293T ELG1-luciferase reporter, luminescence, 16 h; DNA damage induced by 5-fluorouridine; further: potency means the concentration at half of the fitted maximal effect; nearly all actives have a fitted effect of over 55% in size
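DMSO vehicle served as the neutral condition. Each well held 2,000 cells given 5-fluorouridine plus compound; after 16 hr at 37 °C/5% CO2, ONE-Glo was added and luciferase measured 30 min later.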
TDP1 block – TDP1 (human) enzyme inhibition. Q9NUW8. AID 485290. recombinant TDP1, AlphaScreen DNA substrate cleavage. Potency, µM (highest dose often 130 µM), inactives show at the top dose activity change, negative = inhibition, hits mostly inhibitors. 350,000 tested, 0.28% active; further: potency means the concentration at half of the fitted maximal effect; nearly all actives have a fitted effect of over 40% in size
Target sequence (Q9NUW8 whole entry, looked up): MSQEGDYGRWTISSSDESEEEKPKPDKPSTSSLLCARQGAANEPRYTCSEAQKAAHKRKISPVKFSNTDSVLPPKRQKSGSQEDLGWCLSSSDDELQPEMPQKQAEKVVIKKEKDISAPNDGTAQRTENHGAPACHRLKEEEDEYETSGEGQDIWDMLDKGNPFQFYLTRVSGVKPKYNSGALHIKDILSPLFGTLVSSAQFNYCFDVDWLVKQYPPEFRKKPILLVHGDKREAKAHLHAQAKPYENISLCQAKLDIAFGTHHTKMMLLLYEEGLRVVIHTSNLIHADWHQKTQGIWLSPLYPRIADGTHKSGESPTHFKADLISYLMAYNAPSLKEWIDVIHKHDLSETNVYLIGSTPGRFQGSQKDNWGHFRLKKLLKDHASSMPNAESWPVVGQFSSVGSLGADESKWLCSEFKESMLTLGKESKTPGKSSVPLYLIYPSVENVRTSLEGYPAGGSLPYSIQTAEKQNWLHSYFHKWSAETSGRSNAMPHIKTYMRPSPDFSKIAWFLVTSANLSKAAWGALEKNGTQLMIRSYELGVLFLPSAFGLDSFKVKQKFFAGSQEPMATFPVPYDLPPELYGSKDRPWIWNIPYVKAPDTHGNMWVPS
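AlphaScreen read-out: signal falls as enzyme removes the 3' tyrosine-FITC from a 5'-biotinylated DNA oligo (15 nM, 5 min, RT). Enzyme was E. coli-made recombinant Tdp1 at 1 nM, exposed to compound for 15 min beforehand; beads 10 ug/ml, 10 min.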
TDP1 cell CPT – growth inhibition of DT40 Tdp1-/-;hTDP1 cells with camptothecin (screen for TDP1 inhibitors); 420,000 tested, 12% active; Potency, µM (doses to about 46.2 µM), for inactives: at the highest dose activity change, negative = growth inhibition, most hits filed as inhibitors; AID 686979; chicken DT40 Tdp1-/-;hTDP1 cells + 20 nM CPT, ATP luminescence, 48 h; further: potency means the concentration at half of the fitted maximal effect; nearly all actives have a fitted effect of over 55% in size
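Chicken DT40 Tdp1-/- cells complemented with human TDP1, 400 cells/well, exposed to compounds plus 20 nM camptothecin for at least 48 h at 37 C; viability read as ATP content by CellTiter-Glo luminescence.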
Giardia kill – kills Giardia lamblia. Giardia lamblia trophozoite viability. activity change, % at 7.66 µM, hits read low. 340,000 tested, 0.15% active. AID 540267; in the data active means activity change below about -80%; inconclusive means between about -30% and that limit;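 further: parasites exposed to compound for two days anaerobically before the ATP read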
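ATP-content bioluminescence gauges trophozoite survival. Cells (100/well) receive compound and incubate anaerobically for 48 hrs at 37 deg C; detection reagent follows for 15-30 min at room temperature.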
DT40 TDP1 no CPT – qHTS for Inhibitors of human tyrosyl-DNA phosphodiesterase 1 (TDP1): qHTS in cells in absence of CPT | DT40 Tdp1-/- hTDP1 cells, no CPT, ATP luminescence, 48 h | Potency, µM (series often up to 46.2 µM), for inactives: top-dose activity change, negative = growth inhibition, usual class: inhibitors | 420,000 tested, 15% active | AID 686978, 2013; further: potency means the concentration at half of the fitted maximal effect; nearly all actives have a fitted effect of over 55% in size
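Growth of hTDP1-complemented DT40 Tdp1-knockout cells is measured by ATP luminescence after at least 48 hr compound exposure at 37 °C, with DMSO substituting for the 20 nM CPT used in the parallel screen.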
Numbers without * were called inactive; ? = inconclusive; nt = no result given. In the library only some 19% were active in any assay of this set; here they are far more common. Unless noted, the call rests on the fitted dose curve; in most records, active means well fitted curve in the direction sought with a large enough effect; inconclusive means small, poorly fitted or top-dose-only effect, or another doubt; inactive means no such curve, though single readings can be large; an effect the other way counts as inactive or inconclusive. On the % scale 0 is the no-effect control and ±100 the full control effect.

SMILES	IL-1B inflam inh	ELG1 repair inh	TDP1 block	TDP1 cell CPT	Giardia kill	DT40 TDP1 no CPT
O=C(NCc1cccnc1)C1CCN(S(=O)(=O)c2cccc(C(F)(F)F)c2)CC1	8	3%	1%	0%	8	-13%
CCOC(=O)C1CCCN(C(=O)CSc2ccc(Br)cc2)C1 (stereo not drawn)	-8	18%	5%	13µM*	-7	18µM*
CCc1nnc2c(NCc3ccc(F)cc3)nc3ccccc3n12	nt	nt	2%	-21%	nt	-8%
O=C(Nc1cccc(C(F)(F)F)c1)c1csc(-c2ccncc2)n1	?	?	2%	-10%	-9	?
C/C(=N\NC(=O)c1ccccc1[N+](=O)[O-])c1ccc(Br)s1	0	-3%	6%	-11%	-3	?
COc1ccc(S(=O)(=O)N(C)C)cc1NC(=O)C1CCN(c2ncnc3sc(C)c(C)c23)CC1	-15	nt	nt	21µM*	-12	9.2µM*
O=[N+]([O-])c1cnccc1-n1nnc2ccccc21	-116*	nt	nt	16µM*	nt	18µM*
S=C1CCC(c2ccc(Br)cc2)=NN1c1ccccc1	-1	-8%	nt	?	22	?
O=C(COC(=O)COc1cccc(Br)c1)Nc1c(Cl)cccc1Cl	12	13%	4%	-8%	3	-6%
CC(=O)c1cccc(NC(=O)COC(=O)c2ccc3c(c2)OCO3)c1	-11	16%	-1%	-1%	34	2%
O=C1N=c2ccccc2=C1c1sc(=S)n(CC2CCCO2)c1O (stereo not drawn)	31	0%	2%	-7%	-2	-12%
O=C(CSc1nc(-c2ccccc2)cs1)Nc1nccs1	36	-3%	5%	?	0	16µM*
Cc1ccc(C(=O)O)c(C(=O)Nc2nc3ccccc3s2)c1	12	?	nt	5%	-17	30%
CN1CCN(CCCNC(=O)c2ccc(/C=C3\Oc4ccccc4N(Cc4ccccc4F)C3=O)cc2)CC1	61	?	2%	?	25	21µM*
CCCCNC(=O)c1ccc2nc(CC)c(N(C)Cc3ccc(OC)cc3)n2c1	-10	nt	nt	16µM*	nt	?
CC(C)c1cccc(NC(=O)COC(=O)c2ccccc2OCc2cccc(Br)c2)c1	nt	nt	nt	?	nt	16µM*
COc1ccc(CCNC(=O)CCc2c(C)c3cc4c(C)coc4cc3oc2=O)cc1	nt	nt	-1%	?	nt	?
Cc1ccc(NC(=O)c2nnn(-c3cccc(C(F)(F)F)c3)c2N)cc1	-5	12%	8%	2%	0	-24%
CCOc1ccc(Nc2nc(C)c(NC(=O)c3cccc(F)c3)c(Nc3ccc(OCC)cc3)n2)cc1	nt	nt	10%	0.65µM*	nt	0.52µM*
CCOC(=O)c1ccc(N2C(=O)c3[nH]nc(-c4ccccc4)c3C2c2ccc(CC)cc2)cc1 (stereo not drawn)	nt	nt	9%	21µM*	nt	18µM*
Fc1ccc(CNc2ncnc3c2c(-c2ccccc2)cn3-c2ccccc2)cc1	nt	nt	-1%	?	nt	?
CCOc1cc(NC(=S)NCC2CCCO2)c(OCC)cc1NC(=O)c1ccccc1F (stereo not drawn)	-22	23µM*	6%	?	4	23µM*
CCOc1ccc(Oc2cc(NC(=O)c3ccco3)cc([N+](=O)[O-])c2)cc1	-18	?	2%	-22%	1	16µM*
Cc1cc(C)c2c(N)c(C(=O)N3CCCCCC3)sc2n1	-17	14%	7%	15µM*	14	-24%
CC(CNC(=O)[C@@H](Cc1ccccc1)NC(=O)CC[C@H]1O[C@@H](n2ccc(=O)[nH]c2=O)[C@H](O)[C@@H]1O)c1ccccc1 (stereo partly drawn)	-66*	nt	nt	8%	nt	36%
SMILES	IL-1B inflam inh	ELG1 repair inh	TDP1 block	TDP1 cell CPT	Giardia kill	DT40 TDP1 no CPT
Nc1c(-c2ccc(Cl)cc2)cnn1-c1cc(C(F)(F)F)cc(C(F)(F)F)c1	-3	5%	6%	?	?	?
COc1cc(CNc2ncnc3c2ncn3[C@H]2CN(Cc3ccc(Cl)cc3)C[C@@H](CO)O2)cc(OC)c1OC	36	nt	nt	23µM*	nt	16µM*
O=C(Cn1cnc2c(cnn2-c2ccc(F)cc2)c1=O)NCc1ccco1	39	-29%	2%	2.9µM*	-1	5.8µM*
Cc1ccccc1-n1nnnc1SCC(N)=O	12	-22%	-3%	17%	2	-3%
O=[N+]([O-])c1ccc(C2=CSC3=NCCN23)cc1	12	nt	nt	-2%	-19	-7%
C[C@H](CO)N1C[C@H](C)[C@@H](CN(C)C(=O)Nc2ccccc2)Oc2c(NC(=O)Nc3ccc(C(F)(F)F)cc3)cccc2C1=O	-9	?	0%	13µM*	-8	?
CN(C)S(=O)(=O)c1cccc(COC(=O)c2cccnc2Cl)c1	0	-5%	-4%	?	2	?
COc1cc(/C=N/n2c(C)n[nH]c2=S)ccc1OCc1ccc(F)cc1	7	?	-1%	?	?	18µM*
O=C(c1ccccc1NS(=O)(=O)c1ccc([N+](=O)[O-])cc1[N+](=O)[O-])N1O[C@@H]2C=C[C@H]1C2	-72*	?	nt	9.2µM*	-8	9.2µM*
COC(=O)C1=C(C)N(Cc2ccccc2)C(=NCc2cccc(Cl)c2)N[C@H]1c1cccc(F)c1	?	?	4%	2.6µM*	13	3.7µM*
COc1ccc(/C(C)=N/OC/C(O)=C(\C#N)c2nc3ccccc3[nH]2)cc1OC	24	0%	5%	?	-4	16µM*
CCOc1ccc(CNC(=S)Nc2ccccc2)cc1Cl	-79*	-18%	0%	?	7	?
CC(Nc1nc(-c2ccccc2F)nc2ccccc12)c1ccccc1 (stereo not drawn)	-90*	-15%	nt	-22%	-7	?
COc1ccc(-c2coc3cc4oc(=O)cc(-c5ccccc5)c4cc23)cc1F	46	-3%	5%	3.7µM*	-19	4.6µM*
